This passage reports Potency results from PubChem BioAssay (Tox21).

Several values for one entry are separate records, joined by “and”; a condition that tells them apart may be missing. Equal entries are not always repeated. Inconclusive results are not listed. Activity calls are given as the source filed them. The call rests on the fitted dose curve; in most records, active means well fitted inhibition curve with a large enough effect in the signal ratio in the repeat runs (not every such curve was filed as active); inconclusive means weak or mixed curves, or effect the other way; inactive means no such curve, though single readings can be large or run the other way; the % refers to the signal ratio.
Potency means the concentration at half of the fitted maximal effect.

Androgen receptor (Homo sapiens), sequence (P10275 whole entry, looked up): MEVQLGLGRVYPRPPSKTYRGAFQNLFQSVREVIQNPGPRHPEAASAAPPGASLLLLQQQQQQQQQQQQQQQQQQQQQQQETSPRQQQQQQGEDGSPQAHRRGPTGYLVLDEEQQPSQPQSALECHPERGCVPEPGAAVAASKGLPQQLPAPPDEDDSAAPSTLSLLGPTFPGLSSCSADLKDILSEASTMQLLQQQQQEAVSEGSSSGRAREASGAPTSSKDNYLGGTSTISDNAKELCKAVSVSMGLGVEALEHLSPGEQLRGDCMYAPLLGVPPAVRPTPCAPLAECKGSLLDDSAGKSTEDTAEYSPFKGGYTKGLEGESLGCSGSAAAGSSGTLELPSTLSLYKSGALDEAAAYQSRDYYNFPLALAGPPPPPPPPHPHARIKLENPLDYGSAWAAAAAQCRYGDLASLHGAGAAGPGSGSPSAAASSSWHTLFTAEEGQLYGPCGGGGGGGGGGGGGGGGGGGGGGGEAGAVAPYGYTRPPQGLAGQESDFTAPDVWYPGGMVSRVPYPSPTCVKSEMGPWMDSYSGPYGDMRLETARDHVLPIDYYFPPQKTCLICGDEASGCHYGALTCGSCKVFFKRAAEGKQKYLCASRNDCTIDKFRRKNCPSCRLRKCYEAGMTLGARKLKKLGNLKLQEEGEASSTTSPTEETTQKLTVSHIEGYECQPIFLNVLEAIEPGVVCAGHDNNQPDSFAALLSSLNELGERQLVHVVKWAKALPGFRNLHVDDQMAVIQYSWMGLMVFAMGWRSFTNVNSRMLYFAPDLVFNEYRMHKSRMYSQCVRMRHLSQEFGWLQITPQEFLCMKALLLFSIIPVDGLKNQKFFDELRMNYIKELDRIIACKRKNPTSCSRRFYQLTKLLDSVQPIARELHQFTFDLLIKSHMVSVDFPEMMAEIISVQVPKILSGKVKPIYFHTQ

This experiment concerns the target Androgen receptor (Homo sapiens) (UniProt P10275). Briefly: qHTS assay to identify small molecule antagonists of the androgen receptor (AR) signaling pathway (AID 743035). The following applies: HEK293 AR-UAS-bla, R1881-stimulated, beta-lactamase FRET, 16 h; series mostly up to 58.5 µM. The source says: National Center for Advancing Translational Sciences [NCATS]
NIH Chemical Genomics Center [NCGC]
U.S. Environmental Protection Agency [EPA]
National Institutes of Environmental Health Sciences [NIEHS]
National Toxicology Program [NTP]
U.S. Food and Drug Administration [FDA]
Androgen receptor (AR), a nuclear hormone receptor, plays a critical role in AR-dependent prostate cancer and other androgen related diseases. Endocrine disrupting chemicals (EDCs) and their interactions with steroid hormone receptors like AR may cause disruption of normal endocrine function as well as interfere with metabolic homeostasis, reproduction, developmental and behavioral functions. To identify the compounds that inhibit AR signaling, GeneBLAzer AR-UAS-bla-GripTite cell line (Invitrogen, Carlsbad, CA, USA) containing a beta-lactamase reporter gene under control of an Upstream Activator Sequence (UAS) stably integrated into HEK293 cells was used to screen the Tox21 10K compound library.
Tox21 Assay Protocol Summary:
AR-bla cells were dispensed at 2,000 cells/5 uL of assay medium per well into black wall/clear-bottom 1536-well plates using a Multidrop Combi (ThermoFisher Scientific, Waltham, MA) dispenser. After the assay plates were incubated at a 37C and 5% CO2 for 4 hr, 23 nL of compounds dissolved in DMSO, positive controls or DMSO only was transferred to the assay plate by a Pintool station (Kalypsys, San Diego, CA), followed by addition of 1 uL of agonist (R1881) in culture medium using a Bioraptr Flying Reagent Dispenser (FRD) workstation (Beckman Coulter, Indianapolis, IN, USA). The plates were incubated at a 37C and 5% CO2 for 16 h. After 1 uL of LiveBLAzerTM B/G FRET substrate was added using a Bioraptr FRD, the plates were incubated at room temperature for 2 h and fluorescence intensity was measured by an Envision plate reader (PerkinElmer, Shelton, CT).
Turning to `C[C@@H]1O[C@@H](O[C@H]2C[C@@H](O)[C@]3(CO)[C@H]4[C@H](O)C[C@]5(C)[C@@H](C6=CC(=O)OC6)CC[C@]5(O)[C@@H]4CC[C@]3(O)C2)[C@H](O)[C@H](O)[C@H]1O`, the Potency is 213 nM (active) and 190 nM (active) and 46.5 nM (active). Turning to `C=CC(=O)OCC(COC(=O)C=C)(COC(=O)C=C)COC(=O)C=C`, the Potency is 4.36 µM (active). In the case of `CC(C)(C)OO`, the Potency result is “inactive”. The result for `CN(C)CCc1c[nH]c2ccc(O)cc12` reads “inactive”; that for `FC(Cl)(Cl)Cl`, “inactive”. The result for `CC(=O)C(Cl)(Cl)Cl` reads 5.31 µM (active); that for `ClC1=C(Cl)C2(Cl)C3C(Cl)C(Cl)CC3C1(Cl)C2(Cl)Cl` (stereo not drawn), 48.8 µM (active) and 43.6 µM (active).

Turning to `CCN(CC)c1c([N+](=O)[O-])cc(C(F)(F)F)c(N)c1[N+](=O)[O-]`, the Potency is 43.6 µM (active). Regarding `Cc1cc(N=Nc2ccccc2C)ccc1N`, the Potency was 21.9 µM (active). As for `O=C(CCl)Nc1ccccc1`, the Potency is 15.5 µM (active). For `CNC(C)Cc1ccc2c(c1)OCO2` (stereo not drawn), the Potency result is “inactive”. Regarding `O=c1oc2ccccc2c(O)c1Cc1c(O)c2ccccc2oc1=O`, the Potency entry was “inactive”.

In the case of `CC(=O)/C=C/c1ccc2c(c1)OCO2`, the Potency is 12.4 µM (active). For `CCCCCCCCCCCCCCCCCCn1cc[n+](C)c1`, the Potency was 3.87 µM (active). For the compound `CC(C)N1C(=O)N(c2ccccc2)CSC1=NC(C)(C)C`, the Potency entry is “inactive”. As for `COc1cccc(C(=O)CCN[C@@H](C)[C@H](O)c2ccccc2)c1`, the Potency result is “inactive”. The result for `COC(=O)N(C(=O)N1CO[C@@]2(C(=O)OC)Cc3cc(Cl)ccc3C2=N1)c1ccc(OC(F)(F)F)cc1` reads 6.69 µM (active); that for `CCCSP(=O)(OCC)SCCC`, “inactive”; that for `COc1ccc(/C(=C/C(=O)N2CCOCC2)c2ccc(Cl)cc2)cc1OC`, “inactive”. On to `N#CCCSCCC#N`, for which the Potency result was “inactive”.

`CCOC(=O)C1(c2ccccc2)CCN(CCC(C#N)(c2ccccc2)c2ccccc2)CC1`: the Potency was 10.7 µM (active) and 13.4 µM (active).

In the case of `S=C=Nc1cccc2ccccc12`, the Potency is 48.5 µM (active). For the compound `C[C@H]1O[C@@H](O[C@H]2[C@@H](O)C[C@H](O[C@H]3[C@@H](O)C[C@H](O[C@H]4CC[C@@]5(C)[C@H](CC[C@@H]6[C@@H]5CC[C@]5(C)[C@@H](C7=CC(=O)OC7)CC[C@]65O)C4)O[C@@H]3C)O[C@@H]2C)C[C@H](O)[C@@H]1O`, the Potency was 425 nM (active) and 124 nM (active).
